Assay outcomes: PubChem BioAssay, several laboratories
HSP90 refold inh – blocks HSP90-mediated luciferase refolding in reticulocyte lysate; Rabbit reticulocyte lysate, luciferase refolding luminescence, 3 h; inhibition, % at 5.6 µM; actives 0.91% (n = 290,000);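 active = inhibition above the screen-wide mean plus 3 SD, computed separately per campaign, cut at about 16% in these data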;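 also: 0% = DMSO wells and 100% = 60 µM geldanamycin wells; inhibitors lower the luminescence because luciferase stays unfolded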
MPTP block – permeability transition pore inhibition. isolated mouse mitochondria, Ca2+ swelling absorbance, 30 min. inhibition, % at 10 µM. AID 602449. actives 1.4% (n = 360,000);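 active = inhibition of 50% or more, scaled per plate between neutral and stimulator controls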;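 also: 0% = DMSO wells given calcium and 100% = 1 mM EGTA wells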
Platelet DG rel – modulates dense granule release in human platelets | human platelet-rich plasma, SFLLRN dense granule ATP release, luminescence | inhibition, %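 (compounds screened at 7.5 µM in platelet-rich plasma)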 | actives 0.22% (n = 300,000) | AID 1663;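 active = mean replicate score, as percent of positive control, at or above 50; inconclusive = mean below 50 but at least one replicate at or above 50; inactive = mean and every replicate below 50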
dFosB act-1 – activators of mouse delta FosB homodimer; P13346; purified delta FosB, TAMRA-CDK5 oligo fluorescence polarization; percent of positive-control signal above neutral wells; activation, % at 25 µM; actives 0.99% (n = 340,000); AID 493131;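 active = mean activation above about 17%, with every replicate also reaching it, limit read from the data, passing the limit was not always enough; inconclusive = only one of the two conditions met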
Target sequence (P13346 whole entry, looked up): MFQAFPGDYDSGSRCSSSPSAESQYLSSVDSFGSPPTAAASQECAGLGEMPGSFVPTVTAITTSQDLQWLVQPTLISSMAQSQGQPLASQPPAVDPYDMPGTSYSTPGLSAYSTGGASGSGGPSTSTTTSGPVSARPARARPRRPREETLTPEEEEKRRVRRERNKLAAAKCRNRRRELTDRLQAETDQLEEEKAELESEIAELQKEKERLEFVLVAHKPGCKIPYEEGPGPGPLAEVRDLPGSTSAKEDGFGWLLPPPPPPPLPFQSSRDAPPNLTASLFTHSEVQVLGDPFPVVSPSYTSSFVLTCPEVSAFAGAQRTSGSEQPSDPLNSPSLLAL
HSF1 inhib – HSF1 inhibition. actives 0.77% (n = 300,000). AID 2098. activity change, negative = inhibition, % at 7.5 µM (by protocol). NIH3T3-HGL HSE-luciferase, MG132-induced, luminescence 8 h; hits give low values;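 active = more than half of replicate wells show activity change below -50%, luminescence cut by over half; inconclusive = some wells, but at most half, below -50%; inactive = no replicate well below -50%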;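 also: luciferase reports HSF-1 transcriptional activity via heat shock element; 0% = median of DMSO wells and -100% = zero luminescence signal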
HSF-1 act – increases HSF-1 driven luciferase reporter signal; actives 1.7% (n = 300,000); AID 504408; activation, % at 9 µM; NIH3T3-HGL HSF-1 luciferase reporter, MG132, 8 h; 100% = twice DMSO control signal;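 active = mean replicate activation of at least 50% with a set share of replicates each reaching 50%; inconclusive = only one of those two conditions met; inactive = mean below 50% and too few replicates reaching it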;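 also: 0% = median of the neutral control wells and 100% = twice that signal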
dFosB act-2 – delta FosB (mouse) homodimer activation; purified delta FosB, TAMRA-CDK5 oligo fluorescence polarization; normalised: neutral wells 0, positive control 100; AID 588690; shares compounds with dFosB act-1; 2,400 tested, under 10 active; activation, % at 24.9 µM;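 active = highest replicate activation at or above 34% and every replicate reaching that threshold; inconclusive = meets only one of the two criteria; inactive = meets neither criterion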;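 also: higher polarization means more probe DNA bound by delta FosB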
Starred values were filed as active, the others as inactive; ? = inconclusive; . = not tested or not shown. Rows were chosen to be rich in hits. Some 4.9% of all compounds tested hit in one or more screens of this group.

SMILES	HSP90 refold inh	MPTP block	Platelet DG rel	dFosB act-1	HSF1 inhib	HSF-1 act	dFosB act-2
CCOc1ccc(NC(=S)NC(=O)/C=C/c2ccc(C)cc2)c([N+](=O)[O-])c1	1	0	2	39*	-21	-20	2
COc1ccc(C(=O)Nc2ccnn2C2CCN(C(=O)c3cnsn3)CC2)cc1	-1	-1	9	-2	3	20	.
CC(=O)n1cc(/C=N/NC(=O)c2cccc(O)c2)c2ccccc21	-2	0	23	27*	9	16	6
Cc1cc(NC(=O)COc2cccc([N+](=O)[O-])c2)no1	2	-1	-14	2	3	13	.
O=C(CCCCCn1c(=S)[nH]c2ccccc2c1=O)NCc1ccc2c(c1)OCO2	2	5	4	44*	-5	-1	3
Fc1ccc(-n2nnnc2-c2cnc(-c3cccs3)nc2C(F)(F)F)cc1	-1	18	1	-3	10	14	.
CCC(C(=O)NCCc1ccc(OC)cc1OC)n1nc(C)n2c(cc3occc32)c1=O (configuration not stated)	-3	-1	-13	-3	28	17	.
CC(=O)C[C@H]1c2cc(C(F)(F)F)ccc2S(=O)(=O)N1c1ccc(N(C)C)cc1	.	0	1	-1	5	-5	.
C/C(=N/NC(=O)c1ccc2c(c1)OCO2)c1ccc(NC(=O)c2ccc(F)cc2)cc1	-4	0	.	43*	.	.	2
CN(CC(=O)Nc1ccc(F)cc1)C(=O)c1cc(-c2cccs2)nn1-c1ccccc1	.	2	.	-18	.	.	.
Cc1ccc(-c2cc(C(=O)Nc3cc(C)ccc3O)no2)cc1	4	1	4	-1	26	41	.
COc1cc(OC)cc(-n2nnnc2SCC(=O)Nc2ccc(C(C)=O)cc2)c1	-1	-1	-1	37*	-6	-29	-7
O=C(CN1C(=O)/C(=C/c2ccc(C(F)(F)F)cc2)Sc2ccccc21)NCCCN1CCOCC1	-2	0	1	25*	5	2	0
COc1ccc(C)cc1NC(=O)CNC(=O)Cn1ccc2ccccc2c1=O	-1	2	0	47*	4	32	-1
CCOc1ccc(-n2c([S-])c(C(=O)Nc3ccc(S(=O)(=O)N4CCOCC4)cc3)[n+]3cc(C(N)=O)ccc23)cc1	-2	3	3	20*	-3	-5	2
C[C@@H]1CN([C@H](C)CO)S(=O)(=O)c2ccc(Br)cc2O[C@H]1CN(C)C(=O)Cc1ccccn1	.	0	.	.	.	.	.
CC(C)Cc1cc(C(=O)N2N=C(C(F)F)CC2(O)C(F)F)c2ccccc2n1 (configuration not stated)	1	35	-3	-11	-4	2	.
Cc1ccc(N/C(N)=N/c2nc(C)cc(C)n2)cc1	1	0	-15	-6	-6	27	.
O=c1cc(/N=C/c2coc3c(ccc4ccccc43)c2=O)[nH]c(=S)[nH]1	1	4	10	43*	4	13	-1
N#Cc1ccc(C23CC4(C2)[C@H](CN(CC2CCCCC2)[C@@H]4c2ccccc2)C3c2ccccc2)cc1 (some centres not stated)	.	0	-12	0	-12	-23	.
COc1cc2c(cc1OC)-c1cc(Nc3cccc(C)c3)nc(=O)n1CC2	1	1	86*	30*	-9	-9	1
O=C(NC(c1ccccc1)c1ccccc1)c1cccc(S(=O)(=O)NCc2ccccc2)c1	1	5	-1	-3	4	-8	.
Cc1ccc(C)c(N2CC(C(=O)Nc3cc(C)on3)CC2=O)c1 (configuration not stated)	-3	-2	4	0	-5	16	.
CC(=O)N(Cc1c(C)nn(-c2ccccc2)c1Cl)c1ccc(Cl)cc1	1	0	2	-8	6	6	.
COC(=O)c1ccc(NC(=O)Cn2nc(-c3ccncc3)nc2SCC(=O)Nc2nccs2)cc1	2	1	-13	-4	-16	-32	.
SMILES	HSP90 refold inh	MPTP block	Platelet DG rel	dFosB act-1	HSF1 inhib	HSF-1 act	dFosB act-2
Cc1ccc(OCCNc2ccc(C(F)(F)F)cc2[N+](=O)[O-])cc1	-2	4	-2	-1	19	32	.
Oc1ccc(C[C@H]2CNC(=S)N2CC2CCCN2C[C@H](Cc2ccc(O)cc2)N2C[C@H](Cc3ccccc3)N(CC3CCCCCC3)C2=S)cc1 (some centres not stated)	.	0	.	72*	.	.	3
O=C(COC(=O)/C=C/c1ccc([N+](=O)[O-])cc1)Nc1ccc(F)cc1	.	-1	.	19*	.	.	5
Cc1ccc(NC(=O)Cn2cc(C(F)(F)F)cc(Cl)c2=O)cc1Cl	4	-2	4	23*	-4	2	6
COc1ccc(N2CCc3c(C)nc4c(OC)cc(OC)cc4c32)cc1	2	36	-2	38*	-1	13	1
CCN(CC)S(=O)(=O)c1ccc(-c2nnc(SCC(=O)Nc3ccc4c(c3)OCO4)o2)cc1	-1	-1	0	31*	-4	9	-2
NNC(=O)c1ccc(COc2ccc3ccccc3c2)o1	3	6	-2	-2	17	49	.
